Compound activity deposited in PubChem BioAssay by National Center for Advancing Translational Sciences (NCATS).
Rows were chosen to be rich in hits. Some 11% of all compounds tested hit in one or more screens of this group.
IL1B secr inh: inflammasome signaling inhibition, IL-1 beta readout | THP-1 LPS/ATP IL-1B secretion, AlphaLISA, 16 h; stronger effect = lower value | activity change, % at 57.5 µM | hit rate 4.7% among 360,000; in the data active means activity change below about -50%; inconclusive means mostly about -30% to -49%; further: on the % scale 0 is the no-effect control and ±100 the full control effect
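Secreted IL-1B measured by AlphaLISA bead assay after 16 h compound exposure of THP-1 cells; compounds (final up to 57.5 uM) added 1 h before LPS (250 ng/mL) and ATP (1.25 mM) stimulation; lower signal means less secretion.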
MCF10A rereplic: inducers of DNA re-replication in MCF 10A breast cells; hit rate 2.9% among 350,000; Potency, µM (doses to about 46.1 µM), for the others: top-dose activity, positive = re-replication, most hits filed as activators; MCF 10A DNA re-replication, Hoechst nuclear intensity, 48 h; AID 624296; further: potency means the concentration at half of the fitted maximal effect; % of control where 0% means no effect; nearly all actives have a fitted effect of over 50% in size
Gal4-VP16 FLuc: inhibits Gal4-VP16 luciferase reporter, ROR gamma counter-screen. Drosophila S2 Gal4-VP16 UAS-luciferase, luminescence, 20 h. Potency, µM (top dose mostly 53.6 µM), for the others: at the top dose activity, negative = inhibition, usual class: inhibitors. hit rate 3.5% among 310,000. AID 2546;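 further: Gal4-VP16 expression switched on by copper sulfate through the metallothionein promoter; potency means the concentration at half of the fitted maximal effect; on the % scale 0 is the no-effect control and ±100 the full control effect; nearly all actives have a fitted effect of over 50% in size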
SW480 rerep: induces DNA re-replication in SW480 colon adenocarcinoma cells; SW480 DNA re-replication, Hoechst DNA content imaging, 48 h; Potency, µM (doses to about 46.1 µM), for inactives: at the top dose re-replication activation, actives largely listed as activators; hit rate 1.8% among 340,000; further: potency means the concentration at half of the fitted maximal effect; % of control where 0% means no effect; nearly all actives have a fitted effect of over 55% in size
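Quantitative HTS format with DMSO vehicle controls; 48 hr drug incubation at 37 C, then 40 min Hoechst staining and scanning imager measurement at 405 nm excitation.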
RORgamma inh: inhibitors of mouse ROR gamma transcriptional activity; P51450; hit rate 5.4% among 310,000; AID 2551; Drosophila S2 Gal4-RORgamma UAS-luciferase reporter, 20 h; Potency, µM (titrated, usually from 53.6 µM), for the others: at the top dose activity change, negative = inhibition, hits mostly inhibitors; further: potency means the concentration at half of the fitted maximal effect; on the % scale 0 is the no-effect control and ±100 the full control effect; nearly all actives have a fitted effect of over 60% in size
Target sequence (P51450 whole entry, looked up, the tested form may be a part): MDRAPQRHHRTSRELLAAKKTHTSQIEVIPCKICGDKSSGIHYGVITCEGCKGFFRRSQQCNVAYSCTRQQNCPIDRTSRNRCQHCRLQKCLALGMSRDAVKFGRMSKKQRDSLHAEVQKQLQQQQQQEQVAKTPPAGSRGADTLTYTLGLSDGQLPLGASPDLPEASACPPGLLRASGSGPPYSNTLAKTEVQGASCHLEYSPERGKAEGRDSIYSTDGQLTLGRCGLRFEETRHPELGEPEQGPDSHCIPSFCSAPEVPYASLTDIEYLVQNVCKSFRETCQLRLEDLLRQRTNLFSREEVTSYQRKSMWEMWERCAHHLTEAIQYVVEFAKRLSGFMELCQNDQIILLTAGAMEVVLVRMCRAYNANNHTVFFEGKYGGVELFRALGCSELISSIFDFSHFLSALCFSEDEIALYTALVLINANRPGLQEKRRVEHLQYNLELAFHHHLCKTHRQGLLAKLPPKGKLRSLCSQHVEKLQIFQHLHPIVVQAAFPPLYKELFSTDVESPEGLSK
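Schneider cells (Drosophila), stable Gal4 DBD–ROR gamma + UAS-luc; 1 hr cmpd preincubation; Cu2+ induction 700 uM final; 20 hr ambient; luminescence.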
* marks the source's active call; other numbers are inactive results; ? = inconclusive; . = not tested or not shown. Unless noted, the call rests on the fitted dose curve; in most records, active means well fitted curve in the direction sought with a large enough effect; inconclusive means small, poorly fitted or top-dose-only effect, or another doubt; inactive means no such curve, though single readings can be large; an effect the other way counts as inactive or inconclusive.

SMILES | IL1B secr inh | MCF10A rereplic | Gal4-VP16 FLuc | SW480 rerep | RORgamma inh
CCc1nc(OCCN(CC)CC)c2oc3ccccc3c2n1 | -25 | 3% | 18% | -2% | -5%
O=[N+]([O-])c1ccc(C(=S)N2CCC(Cc3ccccc3)CC2)cc1 | -5 | ? | -13% | 0% | 10%
CCCCN(CC)CCNC(=O)Cn1cc2c(n1)-c1c(oc(C(=O)N3CCCC3)c1C)CC2 | -4 | -4% | ? | -6% | 16µM*
CCn1c(SCC(=O)Nc2nc(-c3ccc(C)cc3)cs2)nnc1-c1ccccc1 | -55* | 14% | 17% | 2% | 31%
O=C(COc1ccccc1)Nc1cccc(-c2nc3ccccc3[nH]2)c1 | -101* | 15% | -10% | 1% | 6%
O=C(CN(CC1CCCO1)C(=O)CNS(=O)(=O)c1ccc(F)cc1)NCc1ccc(F)cc1 (stereo not given) | 22 | 0% | 0% | 2% | -2%
COc1cccc(/C=C2\SC(=S)N(CCC(=O)Nc3ccc(O)cc3)C2=O)c1 | -15 | ? | 22% | -9% | -7%
S=C(NCc1ccccn1)Nc1ccccc1Cl | -6 | 12% | ? | 4% | 10µM*
NC(=O)c1cc(Cc2ccccc2)sc1NC(=O)c1ccco1 | -56* | ? | ? | 17% | ?
CCC1=NN(C(=O)c2ccc(C)cc2)C(O)(c2ccc(Br)cc2)C1 (stereo not given) | -9 | 18% | 13µM* | -3% | ?
CON(C)C(=O)C[C@@H]1C[C@H](OC(=O)c2ccc([N+](=O)[O-])cc2)CN1C(=O)OC(C)(C)C | -1 | 8% | . | 0% | .
C=CCc1ccccc1OCC(=O)NNC(=S)NCc1ccccc1 | 6 | ? | 10µM* | -1% | 1.4µM*
CC(C)(C)C(=O)NC(c1ccccc1)c1c(O)ccc2ccccc12 (stereo not given) | 11 | 24% | -8% | 16% | ?
O=C(CSc1ncnc2c1nnn2Cc1ccccc1F)N1CCN(c2ccccc2)CC1 | -84* | 21µM* | -1% | 23% | 30%
O=C(Nc1nc2c(s1)CN(Cc1ccccc1)CC2)c1cccc(S(=O)(=O)N2CCc3ccccc32)c1 | 5 | 10µM* | -2% | 16µM* | 21%
COC(=O)CCC(=O)Nc1cccc(Cl)c1 | -3 | -7% | 4% | -7% | -9%
C=CCn1c(SCc2csc(C)n2)nc2sc3c(c2c1=O)CCCC3 | ? | 16µM* | -5% | 3% | 2%
C/C=C/c1cccc(-c2nc(C(=O)NC3Cc4ccccc4C3)cc3c2[C@@H](CCO)N(C(C)=O)C3)c1 | -57* | . | . | . | .
O=C(NCc1ccc(F)cc1)c1cc(C2CCCCN2C(=O)c2ccc(Cl)cc2)on1 (stereo not given) | 0 | . | . | . | .
CN(Cc1ccco1)c1ccnc(-c2ccccc2C(F)(F)F)n1 | . | . | -11% | . | -2%
COc1ccc(S(=O)(=O)N(C)C)cc1NS(=O)(=O)c1ccc(F)c(F)c1F | 17 | 0% | 13µM* | 3% | 4.5µM*
C=CCn1c(SCc2csc(C)n2)nc2sc3c(c2c1=O)CCCCC3 | -18 | ? | 0% | 10% | 5%
O=C(Nc1ccc(C(=O)O)cc1)/C(=C\c1ccc2c(c1)OCO2)NC(=O)c1ccccc1 | 0 | 3% | -4% | -2% | 14%
O=C(COC(=O)c1cc(S(=O)(=O)N2CCOCC2)ccc1F)c1ccc[nH]1 | -62* | ? | 3% | -9% | 2%
Cc1c(C(=O)OCCOC(C)C)[nH]c2c1C(=O)CC(C)(C)C2 | -7 | -1% | 29% | 3% | ?
SMILES | IL1B secr inh | MCF10A rereplic | Gal4-VP16 FLuc | SW480 rerep | RORgamma inh
COc1cc2c(cc1OC)C(C(C(=O)N(CCc1ccc(OC)c(OC)c1OC)CCc1ccc(OC)c(OC)c1OC)c1ccccc1)=NCC2 (stereo not given) | . | 4% | 2% | 4% | -15%
Cc1nnc(SC2CC(=O)N(c3ccccc3)C2=O)s1 (stereo not given) | 6 | ? | 1µM* | ? | 1.1µM*
CCOC(=O)c1sc(NC(=O)CSc2nc(C)cc(C)c2C#N)c(C#N)c1C | 26 | 2µM* | -4% | -3% | 5%
Nc1cccc(-n2nncc2-c2ccc(Cl)cc2)c1 | . | . | -13% | . | -1%
Cc1cccc(C)c1-n1nnnc1C1(C)CCC(=O)N1C1CC1 (stereo not given) | 22 | . | . | . | .
Cc1ccc(S(=O)(=O)Nc2ccc(S(=O)(=O)Nc3nccs3)cc2)cc1C | -12 | -43% | . | -1% | .
